The values that follow come from PubChem BioAssay (Tox21).

SMILES strings stand for the structures. Several values for one entry are separate records, joined by “and”; a condition that tells them apart may be missing. Identical values can stand only once. Inconclusive results are not listed. More than one record can exist for a structure, and the calls need not agree. Activity calls are given as the source filed them. Unless noted, calls come from the whole dose curve; as a rule, active = well fitted curve in the direction sought with a large enough effect in the repeat runs; inconclusive = weak or mixed curves; inactive = no such curve, though single readings can be large; an effect the other way counts as inactive or inconclusive.

Test [1] deals with Estrogen receptor beta (Homo sapiens) (UniProt Q92731). Briefly: qHTS assay to identify small molecule agonists of the estrogen receptor beta (ER-beta) signaling pathway (AID 1259377; active = well fitted activation curve with a large enough effect in the signal ratio in the repeat runs, not every such curve was filed as active; the % refers to the signal ratio; note: potency is the fitted concentration of half-maximal effect). Put shortly:
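Measured by fluorescence intensity from a B/G FRET beta-lactamase substrate (2 h, room temperature) in ER-beta-UAS-bla HEK293T cells treated with DMSO-dissolved compounds for 16 hr at 37C and 5% CO2.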

Test [2] shares this target. Briefly: qHTS assay to identify small molecule antagonists of the estrogen receptor beta (ER-beta) signaling pathway (AID 1259378; active = well fitted inhibition curve with a large enough effect in the signal ratio in the repeat runs, not every such curve was filed as active; the % refers to the signal ratio; note: potency is the fitted concentration of half-maximal effect). A digest of the protocol:
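ER-beta-UAS-bla HEK293T (GripTite) cells in 2% charcoal-stripped FBS medium were preincubated 6 hr at 37C, dosed with compound, then stimulated with 1 nM E2 (final) for 16 hr; beta-lactamase reporter read by B/G FRET fluorescence after 2 hr substrate loading.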

Test [3] in a line: qHTS assay to identify small molecule agonists or antagonists of the thyroid stimulating hormone receptor (TSHR) signaling pathway - wild type cell line counter screen (AID 1259384; calls by dose curve). Put shortly:
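Wild-type HEK293 cells were plated 18 h at 37 C/5% CO2, pin-dosed with compound plus Ro20-1724 medium, held 30 min at room temperature, then given cAMP-d2 and anti-cAMP-cryptate; fluorescence was read after 1 h. Fifteen concentrations, triplicate.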

The target in test [4] is Thyrotropin receptor (Homo sapiens) (UniProt P16473). Briefly: qHTS assay to identify small molecule antagonists of the thyroid stimulating hormone receptor (TSHR) signaling pathway (AID 1259385; calls by dose curve; note: nearly all actives have a fitted effect of over 20% in size; note: potency is the fitted concentration of half-maximal effect). Put shortly: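 TSHR-HEK293 cells were plated and held 18 h at 37C/5% CO2, then given compound plus Ro20-1724 and stimulated with TSH at 1.5 ng/mL final. After 30 min at room temperature, cAMP was detected with cAMP-d2/anti-cAMP-cryptate (1 h) by fluorescence.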
Sequence of Thyrotropin receptor (Homo sapiens) (P16473 whole entry, looked up): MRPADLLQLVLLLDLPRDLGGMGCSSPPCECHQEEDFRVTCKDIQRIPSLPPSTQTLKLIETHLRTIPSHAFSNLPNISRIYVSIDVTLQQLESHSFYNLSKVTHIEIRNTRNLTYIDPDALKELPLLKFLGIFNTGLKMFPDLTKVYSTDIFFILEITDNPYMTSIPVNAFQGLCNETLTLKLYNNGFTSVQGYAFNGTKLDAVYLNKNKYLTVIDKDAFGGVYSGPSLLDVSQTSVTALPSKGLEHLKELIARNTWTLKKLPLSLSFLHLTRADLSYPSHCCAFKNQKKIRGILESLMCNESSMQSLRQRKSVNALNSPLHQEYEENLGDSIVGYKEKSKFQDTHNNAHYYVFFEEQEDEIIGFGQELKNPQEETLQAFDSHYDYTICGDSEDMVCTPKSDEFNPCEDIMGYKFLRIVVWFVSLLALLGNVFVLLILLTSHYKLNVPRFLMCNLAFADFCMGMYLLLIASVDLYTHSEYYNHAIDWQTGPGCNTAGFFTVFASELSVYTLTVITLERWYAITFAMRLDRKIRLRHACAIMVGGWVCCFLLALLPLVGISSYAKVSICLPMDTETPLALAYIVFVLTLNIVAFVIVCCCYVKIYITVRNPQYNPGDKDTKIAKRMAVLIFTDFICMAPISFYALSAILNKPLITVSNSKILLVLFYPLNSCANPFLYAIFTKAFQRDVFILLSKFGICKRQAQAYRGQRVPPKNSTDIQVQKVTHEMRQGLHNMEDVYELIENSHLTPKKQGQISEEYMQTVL
On the technique in general: Quantitative high-throughput screening tests each substance at several concentrations.

Test [5] in a line: qHTS assay to identify small molecule agonists of the estrogen receptor alpha (ER-alpha) signaling pathway in the presence of an antagonist - cell viability counter screen (AID 1259386).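 Note: cells exposed to compounds for 22 h at 37 °C before the viability read; nearly all actives have a fitted effect of over 30% in size.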 Note: potency is the fitted concentration of half-maximal effect. A digest of the protocol: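 VM7Luc4E2, stripped-serum pre-culture 5 d; 24hr plating; +ICI-182,780 10.0nM final; cpds 15 conc, 22hr, 37C/5% CO2; CellTiter-Fluor added at 21hr, fluorescence 1hr later.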

The target in test [6] is Progesterone receptor (Homo sapiens) (UniProt P06401). Briefly: qHTS assay to identify small molecule agonists of the progesterone receptor (PR) signaling pathway (AID 1346784; calls by dose curve; note: nearly all actives have a fitted effect of over 30% in size). A digest of the protocol: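 The screen uses PR-UAS-bla HEK 293T cells in charcoal-stripped serum (2%). Compounds are applied for 16 hr at 37C after a 6 hr pre-incubation, and reporter activity is detected with a FRET beta-lactamase substrate after 2 hr at room temperature.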
Sequence of Progesterone receptor (Homo sapiens) (P06401 whole entry, looked up): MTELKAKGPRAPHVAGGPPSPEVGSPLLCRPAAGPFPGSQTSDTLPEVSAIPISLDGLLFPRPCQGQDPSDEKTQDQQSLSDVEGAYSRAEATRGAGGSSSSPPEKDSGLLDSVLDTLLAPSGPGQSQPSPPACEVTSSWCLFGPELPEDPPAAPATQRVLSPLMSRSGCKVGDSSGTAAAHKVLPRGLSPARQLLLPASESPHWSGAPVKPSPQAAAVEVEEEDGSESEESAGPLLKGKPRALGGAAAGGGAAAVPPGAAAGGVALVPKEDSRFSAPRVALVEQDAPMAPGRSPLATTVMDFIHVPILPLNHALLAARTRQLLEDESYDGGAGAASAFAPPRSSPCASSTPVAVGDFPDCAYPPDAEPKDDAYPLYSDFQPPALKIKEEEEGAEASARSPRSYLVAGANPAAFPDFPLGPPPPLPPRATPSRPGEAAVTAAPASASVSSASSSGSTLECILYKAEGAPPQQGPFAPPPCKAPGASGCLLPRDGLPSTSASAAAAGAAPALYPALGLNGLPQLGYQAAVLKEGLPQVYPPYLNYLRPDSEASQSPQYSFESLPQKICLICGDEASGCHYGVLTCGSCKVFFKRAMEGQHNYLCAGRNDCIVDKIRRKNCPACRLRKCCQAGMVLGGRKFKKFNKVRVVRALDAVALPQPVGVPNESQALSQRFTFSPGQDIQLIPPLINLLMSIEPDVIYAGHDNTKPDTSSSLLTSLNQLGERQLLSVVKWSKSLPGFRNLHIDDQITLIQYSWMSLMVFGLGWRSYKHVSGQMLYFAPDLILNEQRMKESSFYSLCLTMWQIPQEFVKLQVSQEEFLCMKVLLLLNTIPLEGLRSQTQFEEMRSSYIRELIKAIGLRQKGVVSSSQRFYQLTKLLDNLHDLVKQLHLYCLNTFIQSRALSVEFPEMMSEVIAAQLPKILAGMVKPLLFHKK

Test [7] in a line: qHTS assay to identify small molecule antagonists of the progesterone receptor (PR) signaling pathway - cell viability counter screen (AID 1346798). Note: nearly all actives have a fitted effect of over 50% in size. Note: potency is the fitted concentration of half-maximal effect. A digest of the protocol:
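Viability was determined by ATP-based luminescence (CellTiter-Glo) in PR-UAS-bla HEK293T cells cultured in 2% charcoal-stripped serum and incubated 16 hr with compounds under R5020 stimulation.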

Test [8] can be described thus: qHTS assay to identify small molecule agonists of the progesterone receptor (PR) signaling pathway - cell viability counter screen (AID 1346799; calls by dose curve; note: nearly all actives have a fitted effect of over 45% in size; note: potency is the fitted concentration of half-maximal effect). A digest of the protocol: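 Viability was scored by ATP luminescence (CellTiter-Glo, 30 min, room temperature) in the same wells used for the reporter readout, after 16 hr compound exposure of PR-UAS-bla HEK293T cells.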

Test [9] in a line: qHTS assay to identify small molecule antagonists of the TGF-beta/Smad signaling pathway - cell viability counter screen (AID 1346824). Note: nearly all actives have a fitted effect of over 50% in size. A digest of the protocol:
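SBE-bla HEK 293T cells were plated overnight at 37 C, then given compounds in DMSO plus TGF-beta1 (added as 0.25 ng/mL solution) for 5 hr. After the bla read, CellTiter-Glo was added to the same wells and luminescence read after 30 min at room temperature.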

The nature of test [10]: qHTS assay to identify small molecule agonists of the TGF-beta/Smad signaling pathway - cell viability counter screen (AID 1346829). Note: top concentration of the series differs between compounds; nearly all actives have a fitted effect of over 45% in size. A digest of the protocol:
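SBE-bla HEK 293T cells plated overnight, compound exposure 5 hr at 37 C. Viability read in the same wells by CellTiter-Glo luminescence after 30 min at room temperature, following the beta-lactamase read.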

Test [11] in a line: qHTS assay to identify small molecule agonists of the TGF-beta/Smad signaling pathway (AID 1346859; active = well fitted activation curve with a large enough effect in the signal ratio in the repeat runs, not every such curve was filed as active; the % refers to the signal ratio; note: series mostly up to about 77 µM). Put shortly: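 Dual-wavelength fluorescence (460/530 nm emission) quantified beta-lactamase expression under the Smad binding element in HEK 293T cells following 5 hr compound treatment at 37 C.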
Test [12] concerns the target Thyrotropin-releasing hormone receptor (Homo sapiens) (UniProt P34981). Briefly: qHTS assay to identify small molecule agonists of the thyrotropin-releasing hormone receptor (TRHR) signaling pathway (AID 1346891; calls by dose curve;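 note: HEK293 cells expressing TRHR with calcium dye readout; series mostly up to about 58 µM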). A digest of the protocol: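 Kinetic fluorescence (3 min, 1 s intervals) reported intracellular calcium after compound transfer onto TRHR-Hek293 cells pre-loaded with dye for 2 h at 37 °C.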

The nature of test [13]: Human pregnane X receptor (PXR) small molecule agonists, qHTS cell viability counter screen (AID 1346977). Note: nearly all actives have a fitted effect of over 50% in size. Note: potency is the fitted concentration of half-maximal effect. Put shortly:
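HepG2 cells stably carrying the PXR-Luc reporter are cultured with 5% charcoal-stripped FBS and treated with compounds for 24hr. CellTiter-Fluor is added at 23hr and fluorescence is read after 1hr.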

Test [14] in a line: qHTS assay to identify small molecule agonists of the estrogen receptor beta (ER-beta) signaling pathway - cell viability counter screen (AID 1259380). Note: nearly all actives have a fitted effect of over 30% in size. Note: potency is the fitted concentration of half-maximal effect. Put shortly:
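HEK293T ER-beta-UAS-bla; 2% CS-FBS; 6 hr pre-plate, 16 hr cpd at 37C/5% CO2; LiveBLAzer read first, then CellTiter-Glo 30 min RT, luminescence.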

Test [15] in a line: qHTS assay to identify small molecule antagonists of the estrogen receptor beta (ER-beta) signaling pathway - cell viability counter screen (AID 1259382). Note: nearly all actives have a fitted effect of over 55% in size. Note: potency is the fitted concentration of half-maximal effect. A digest of the protocol:
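Cells: ER-beta-UAS-bla HEK293T, 2,000/well, 2% CS-FBS, 6 hr settle. Cpd + E2 (1nM final), 16 hr, 37C/5% CO2. Bla FRET substrate 2 hr RT, then CellTiter-Glo 30 min RT, luminescence.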

Test [16] has as its target Estrogen receptor (Homo sapiens) (UniProt P03372). Briefly: qHTS assay to identify small molecule agonists of the estrogen receptor alpha (ER-alpha) signaling pathway in the presence of an antagonist (AID 1259383; calls by dose curve; note: top concentration of the series differs between compounds; nearly all actives have a fitted effect of over 15% in size). A digest of the protocol: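 VM7Luc4E2, endog. ER-alpha + 4×ERE-luc; charcoal-stripped FBS, phenol red-free, 5 d; 24hr plating; +10.0nM ICI-182,780 (final); cpds 15 conc, 22hr, 37C/5% CO2; ONE-Glo luminescence.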

For test [17], the target named is Progesterone receptor (Homo sapiens) (UniProt P06401). Briefly: qHTS assay to identify small molecule antagonists of the progesterone receptor (PR) signaling pathway (AID 1346795; active = well fitted inhibition curve with a large enough effect in the signal ratio in the repeat runs, not every such curve was filed as active; the % refers to the signal ratio; note: potency is the fitted concentration of half-maximal effect). Put shortly:
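After 6 hr plating at 37C in 2% stripped-serum medium, PR-UAS-bla HEK293T cells got compounds, then 1 nM R5020. Sixteen hours later, LiveBLAzer substrate was applied for 2 hr at room temperature and fluorescence was recorded.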

Test [18] deals with Thyrotropin-releasing hormone receptor (Homo sapiens) (UniProt P34981). Briefly: qHTS assay to identify small molecule antagonists of the thyrotropin-releasing hormone receptor (TRHR) signaling pathway (AID 1346877; active = well fitted inhibition curve with a large enough effect in the repeat runs, not every such curve was filed as active; note: series mostly up to about 51 µM). Put shortly: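 Intracellular calcium fluorescence, read kinetically every second over 3 min, reports TRH-evoked signalling in HEK293 cells carrying TRHR. Test compounds were added 5 min ahead of a 1 nM TRH challenge.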
Sequence of Thyrotropin-releasing hormone receptor (Homo sapiens) (P34981 whole entry, looked up): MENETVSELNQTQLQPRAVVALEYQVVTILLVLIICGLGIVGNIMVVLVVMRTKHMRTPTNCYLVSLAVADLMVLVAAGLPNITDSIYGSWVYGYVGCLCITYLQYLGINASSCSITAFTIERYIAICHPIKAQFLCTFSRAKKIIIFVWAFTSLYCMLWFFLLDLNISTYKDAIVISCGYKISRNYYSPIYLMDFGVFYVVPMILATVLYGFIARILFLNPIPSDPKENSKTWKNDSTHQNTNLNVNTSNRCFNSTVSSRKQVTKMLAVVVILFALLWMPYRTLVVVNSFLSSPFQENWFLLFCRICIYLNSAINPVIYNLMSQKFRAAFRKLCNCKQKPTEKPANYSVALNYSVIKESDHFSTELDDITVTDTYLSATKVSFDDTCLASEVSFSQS

Test [19] can be described thus: qHTS assay to identify small molecule agonists of the androgen receptor (AR) signaling pathway in the presence of an antagonist - cell viability counter screen (AID 1259379). Note: nearly all actives have a fitted effect of over 25% in size. Note: potency is the fitted concentration of half-maximal effect. Put shortly: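 Cells: MDA-kb2 (MMTV-luc, AR and GR elements), 3,000/well, 5 hr settle. Added: nilutamide 3.0uM final, then compounds (15 conc.). Incubation: 16 hr, 37C, no CO2. Read-out: CellTiter-Fluor, 1 hr, fluorescence.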

Test [20] addresses Androgen receptor (Homo sapiens) (UniProt P10275). Briefly: qHTS assay to identify small molecule agonists of the androgen receptor (AR) signaling pathway in the presence of an antagonist (AID 1259381; calls by dose curve; note: nearly all actives have a fitted effect of over 15% in size). Put shortly: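 MDA-kb2 cells, 3,000/well, rested 5hr at 37C/0% CO2 → nilutamide 3.0uM final or buffer → compounds, 15 conc. → 16hr at 37C → ONE-Glo, 30min RT → luminescence.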

Sequence of Estrogen receptor beta (Homo sapiens) (Q92731 whole entry, looked up): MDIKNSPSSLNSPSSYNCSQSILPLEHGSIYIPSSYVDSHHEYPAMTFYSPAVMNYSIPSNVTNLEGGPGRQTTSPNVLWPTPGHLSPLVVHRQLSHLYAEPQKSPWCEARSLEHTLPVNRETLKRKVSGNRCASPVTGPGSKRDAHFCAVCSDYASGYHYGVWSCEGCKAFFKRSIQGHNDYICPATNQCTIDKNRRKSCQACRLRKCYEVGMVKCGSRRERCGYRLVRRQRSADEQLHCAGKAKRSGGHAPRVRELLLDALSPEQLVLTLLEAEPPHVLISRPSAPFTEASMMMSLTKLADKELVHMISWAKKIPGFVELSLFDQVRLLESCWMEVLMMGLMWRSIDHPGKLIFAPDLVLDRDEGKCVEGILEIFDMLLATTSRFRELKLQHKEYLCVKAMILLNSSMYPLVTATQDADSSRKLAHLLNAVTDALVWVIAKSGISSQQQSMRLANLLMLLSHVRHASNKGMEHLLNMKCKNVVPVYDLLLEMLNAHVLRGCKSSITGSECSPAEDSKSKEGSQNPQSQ
Sequence of Estrogen receptor (Homo sapiens) (P03372 whole entry, looked up): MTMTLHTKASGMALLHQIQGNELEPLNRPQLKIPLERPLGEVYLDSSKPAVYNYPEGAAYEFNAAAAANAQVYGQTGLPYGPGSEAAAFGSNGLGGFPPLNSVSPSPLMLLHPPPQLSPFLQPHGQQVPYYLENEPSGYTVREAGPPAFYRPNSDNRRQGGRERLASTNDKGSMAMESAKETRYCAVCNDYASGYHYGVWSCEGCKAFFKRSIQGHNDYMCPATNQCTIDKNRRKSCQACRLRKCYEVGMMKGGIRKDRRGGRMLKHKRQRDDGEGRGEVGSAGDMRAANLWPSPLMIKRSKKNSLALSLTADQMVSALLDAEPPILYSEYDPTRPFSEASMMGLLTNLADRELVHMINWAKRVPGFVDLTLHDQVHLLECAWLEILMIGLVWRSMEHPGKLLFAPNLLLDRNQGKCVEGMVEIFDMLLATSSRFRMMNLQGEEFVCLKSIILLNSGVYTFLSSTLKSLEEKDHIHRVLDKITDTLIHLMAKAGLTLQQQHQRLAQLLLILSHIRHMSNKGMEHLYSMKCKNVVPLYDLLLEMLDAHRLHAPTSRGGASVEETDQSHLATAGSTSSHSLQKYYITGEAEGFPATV
Sequence of Androgen receptor (Homo sapiens) (P10275 whole entry, looked up): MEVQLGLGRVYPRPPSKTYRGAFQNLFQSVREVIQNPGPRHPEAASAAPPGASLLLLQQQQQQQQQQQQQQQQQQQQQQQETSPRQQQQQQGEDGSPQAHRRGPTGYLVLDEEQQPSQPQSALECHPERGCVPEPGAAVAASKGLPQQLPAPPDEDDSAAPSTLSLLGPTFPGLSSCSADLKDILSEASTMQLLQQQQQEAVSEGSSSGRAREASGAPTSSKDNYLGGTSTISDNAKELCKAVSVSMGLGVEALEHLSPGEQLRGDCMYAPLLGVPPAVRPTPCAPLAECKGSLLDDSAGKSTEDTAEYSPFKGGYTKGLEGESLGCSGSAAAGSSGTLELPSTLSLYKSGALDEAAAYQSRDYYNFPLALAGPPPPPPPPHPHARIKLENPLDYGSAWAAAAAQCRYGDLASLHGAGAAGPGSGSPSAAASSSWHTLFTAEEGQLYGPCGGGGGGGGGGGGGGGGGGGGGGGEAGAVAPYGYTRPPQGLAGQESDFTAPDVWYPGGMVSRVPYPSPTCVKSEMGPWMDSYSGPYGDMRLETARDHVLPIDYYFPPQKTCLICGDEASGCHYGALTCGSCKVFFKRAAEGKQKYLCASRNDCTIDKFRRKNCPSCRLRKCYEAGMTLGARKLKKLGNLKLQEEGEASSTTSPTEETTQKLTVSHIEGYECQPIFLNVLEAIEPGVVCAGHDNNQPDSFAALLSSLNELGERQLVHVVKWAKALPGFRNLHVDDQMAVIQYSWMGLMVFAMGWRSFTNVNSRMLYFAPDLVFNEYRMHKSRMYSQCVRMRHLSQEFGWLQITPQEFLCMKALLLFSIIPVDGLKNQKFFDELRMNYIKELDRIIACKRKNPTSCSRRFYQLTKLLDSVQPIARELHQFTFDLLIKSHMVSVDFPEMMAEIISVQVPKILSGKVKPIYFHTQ

Regarding `Cc1c(C)n(Cc2ccccc2)c2ccc(C(=O)OCCN(C)C)cc12`, the Potency entry in [1], in test [4], in test [5], in test [7], in [8] and in [9] was “inactive” throughout. In addition, the Potency entry in test [10], in [11] and in test [12] was “inactive” throughout. Further, the Potency was 23.7 µM (active) in test [2] and 21.1 µM (active) in [13]. For the same compound, the outcome in test [3] and in test [6] was inactive.
With `CCOC(=O)N1CCC(=C2c3ccc(Cl)cc3CCc3cccnc32)CC1`, the Potency entry in [1], in test [16], in test [5], in [9], in test [18] and in test [12] was “inactive” each time. Besides, the Potency in test [2] is 15.4 µM (active); in test [14] it was 48.6 µM (active) and 26.6 µM (active); in test [15], 54.5 µM (active); in test [17], 13.7 µM (active); in [7] it was 61.1 µM (active).
With `Cc1cccc(C)c1NC(=O)CN1CCN(CCCC(c2ccc(F)cc2)c2ccc(F)cc2)CC1`, the Potency entry in test [1], in [9], in [10], in test [11] and in test [12] was “inactive” in each case. Further, the Potency in test [14] was 26.6 µM (active); in test [15], 26.6 µM (active); in [7] it was 29.8 µM (active); in [13], 23.7 µM (active). Besides, in test [3], the call was inactive.
For `CC1=C(/C=C/C(C)=C/C=C/C(C)=C\C=O)C(C)(C)CCC1`, the Potency result in [1], in test [4], in test [7], in [8], in test [9] and in test [10] was “inactive” each time. For the same compound, the Potency entry in [18], in test [12] and in [13] was “inactive” each time. Moreover, the Potency was 32.5 µM (active) in [2] and 41 µM (active) in test [14]. The compound was called inactive in [3] and in test [6].
As for `CC1CCCNC1` (centres undefined), the Potency result in test [1], in test [19], in [14], in test [15], in [16] and in test [4] was “inactive” throughout. Further, the Potency entry in test [5], in [9], in test [10], in test [11], in [18] and in [12] was “inactive” each time. Further, the compound was classed as inactive in [3] and in test [6].
`CC1CCCCN1CCCOC(=O)c1ccc(OC2CCCCC2)cc1` (centres undefined): the Potency result in [1], in test [20], in [15], in [4], in test [7] and in test [8] was “inactive” each time. The Potency result in [9], in test [10], in test [11], in [18], in test [12] and in test [13] was “inactive” each time. For the same compound, the Potency in [19] is 26.6 µM (active). In addition, the compound was called inactive in test [6].
In the case of `CCCCCCCCCCCCOC(=O)c1cc(O)c(O)c(O)c1`, the Potency result in test [1], in test [16] and in test [11] was “inactive” each time. In addition, the Potency in test [19] was 68.3 µM (active) and 61.1 µM (active); in test [14], 34.2 µM (active) and 68.6 µM (active); in [15], 68.3 µM (active) and 68.6 µM (active); in test [4], 68.3 µM (active) and inactive; in test [5], 60.9 µM (active); in test [7] it was 54.2 µM (active). Also, the Potency in [8] was 60.9 µM (active); in test [13], 60.9 µM (active) and 61.1 µM (active). In test [3], the outcome was inactive.
With `Oc1ccc(-c2ccc(O)cc2)cc1`, the Potency in test [1] is 2.75 µM (active). For the same compound, the Potency entry in test [19], in test [15], in test [4], in test [5], in test [7] and in test [8] was “inactive” each time. Besides, the Potency entry in test [10], in [11], in test [18] and in test [12] was “inactive” in each case. Further, the compound was classed as inactive in test [3].
